From doi:10.1101/2023.07.10.548322 come the findings set out here.

For the assay, the target named is alpha-synuclein (aSyn) WT (human, UniProt P37840 1-140). The assay can be described thus: RNA Bind-n-Seq. The settings on record: ssRNA.
GAGUGGGUGGGA: the binding signal was found to be 43.8 enrichment score. Then GGGGGGCUGAGG, with 43.8 enrichment score; and GGGUGGGUUUGG, with 43.8 enrichment score; and GGGGGUGGCAGA, with 43.8 enrichment score. The value for GUGGGGGGGCAU was 43.8 enrichment score.

AGUGGGUGUGGA yielded a binding signal of 49.1 enrichment score. GGGAUGUGUGGG showed a binding signal of 60.2 enrichment score.

As for GUGGAGAGGUGG, the binding signal is 54.6 enrichment score. The value for GGAGGAGGCGGU was 41.1 enrichment score.

In turn, GAGGUGGUAGGG gave a binding signal of 57.4 enrichment score. The value for GGUGGGUUUGGG was 65.9 enrichment score; that for UUGGGUGGAGGG was 46.4 enrichment score. Then AGUGGCGGAGGG, with 43.8 enrichment score; and GUGCGGGGGGGC, with 43.8 enrichment score.

On to UGGGUGGGAAGG, for which the binding signal is 43.8 enrichment score. The value for GGUGGUUUGUGG was 43.8 enrichment score; that for GUGUGGGGGCAG was 43.8 enrichment score. The value for AGGGGGAUGUGG was 54.6 enrichment score. Then GGAGGUGGUGCG, with 41.1 enrichment score; and GUGGGUGUGGUA, with 41.1 enrichment score; and GGGAAGGUUGUG, with 43.8 enrichment score.

For the sequence GGGUGUUGGUUG, the binding signal is 43.8 enrichment score. Then GAGGUGGAGGGU, with 57.4 enrichment score; and AAGGGGCGGAGG, with 54.6 enrichment score. The value for GGGGGAUGUGGU was 46.4 enrichment score; that for GGGGUGAGGUGU was 41.1 enrichment score.

Turning to GAGGUUGGCGGG, the binding signal was found to be 43.8 enrichment score. Then GGGGAGUGGAUG, with 49.1 enrichment score; and GGAUGGUUGGUG, with 54.6 enrichment score; and GGGGGGGGGGUG, with 49.1 enrichment score. Then UGGGGGUGGAUG, with 43.8 enrichment score; and CGGAGGUGGGUG, with 41.1 enrichment score. On to GUGGGGAGGAAG, for which the binding signal amounted to 46.4 enrichment score.
